Measured values: PubChem BioAssay (Tox21)
Where “and” joins values, the source holds several entries; their conditions need not be identical. Equal values may be shown once. Records with an inconclusive call do not appear. Entries that show only a call come without a potency. More than one record can exist for a structure, and the calls need not agree. Calls of active or inactive are those of the source. Unless noted, calls follow the shape of the dose curve; as a rule, active = well fitted curve in the direction sought with a large enough effect in the repeat runs; inconclusive = weak or mixed curves; inactive = no such curve, though single readings can be large; an effect the other way counts as inactive or inconclusive.

Tests used:
[1] = qHTS assay to identify small molecule antagonists of the estrogen related receptor (ERR) signaling pathway from Tox21 library - cell viability counter screen (AID 1224834); also: nearly all actives have a fitted effect of over 30% in size; also: potency is read from the fitted curve at half-maximal effect
In short: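 Multiplexed viability counter screen in ERR cells: 17.5 h compound exposure at 37 C, CellTiter-Fluor added, 30 min at 37 C/5% CO2, fluorescence read.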

[2] = biological target: Luciferin 4-monooxygenase (Photinus pyralis) (UniProt P08659); test: qHTS assay to identify small molecule inhibitors of firefly luciferase (AID 1224835); also: nearly all actives have a fitted effect of over 25% in size; also: potency is read from the fitted curve at half-maximal effect
Luciferin 4-monooxygenase (Photinus pyralis), sequence (P08659 whole entry, looked up): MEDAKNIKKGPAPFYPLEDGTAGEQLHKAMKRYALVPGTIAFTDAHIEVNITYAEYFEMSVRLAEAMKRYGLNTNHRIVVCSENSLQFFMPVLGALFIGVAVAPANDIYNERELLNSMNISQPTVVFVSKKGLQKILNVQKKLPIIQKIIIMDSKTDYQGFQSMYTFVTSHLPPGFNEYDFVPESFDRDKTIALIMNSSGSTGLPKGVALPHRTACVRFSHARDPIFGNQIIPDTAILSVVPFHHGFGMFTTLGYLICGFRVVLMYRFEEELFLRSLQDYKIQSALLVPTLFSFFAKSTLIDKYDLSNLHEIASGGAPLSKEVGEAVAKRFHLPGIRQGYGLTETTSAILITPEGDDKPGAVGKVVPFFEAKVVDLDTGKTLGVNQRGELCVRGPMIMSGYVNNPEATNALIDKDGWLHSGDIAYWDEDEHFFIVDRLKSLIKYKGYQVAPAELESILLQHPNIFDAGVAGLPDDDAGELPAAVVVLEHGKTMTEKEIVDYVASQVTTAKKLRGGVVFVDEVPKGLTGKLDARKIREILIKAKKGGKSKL
In short: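 Biochemical qHTS: compounds run as interplate titrations against purified firefly enzyme, with D-luciferin and ATP each at its KM concentration. Light output recorded by CCD imaging.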

[3] = qHTS assay to identify small molecule antagonists of the constitutive androstane receptor (CAR) signaling pathway - cell viability counter screen (AID 1224837); also: nearly all actives have a fitted effect of over 45% in size; also: potency is read from the fitted curve at half-maximal effect
In short: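 Read-out: CellTiter-Fluor fluorescence after 23 hr at 37 C/5% CO2. Cells: HepG2 double-stable for hCAR and CYP2B6-2.2kb. Compounds tested at 15 concentrations in the presence of CITCO, final concentration 50 nM.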

[4] = biological target: Nuclear receptor subfamily 1 group I member 3 (Homo sapiens) (UniProt Q14994); test: qHTS assay to identify small molecule antagonists of the constitutive androstane receptor (CAR) signaling pathway (AID 1224838);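 also: HepG2 cells stably expressing hCAR with CYP2B6 luciferase reporter stimulated by CITCO; nearly all actives have a fitted effect of over 40% in size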; also: potency is read from the fitted curve at half-maximal effect
Nuclear receptor subfamily 1 group I member 3 (Homo sapiens), sequence (Q14994 whole entry, looked up): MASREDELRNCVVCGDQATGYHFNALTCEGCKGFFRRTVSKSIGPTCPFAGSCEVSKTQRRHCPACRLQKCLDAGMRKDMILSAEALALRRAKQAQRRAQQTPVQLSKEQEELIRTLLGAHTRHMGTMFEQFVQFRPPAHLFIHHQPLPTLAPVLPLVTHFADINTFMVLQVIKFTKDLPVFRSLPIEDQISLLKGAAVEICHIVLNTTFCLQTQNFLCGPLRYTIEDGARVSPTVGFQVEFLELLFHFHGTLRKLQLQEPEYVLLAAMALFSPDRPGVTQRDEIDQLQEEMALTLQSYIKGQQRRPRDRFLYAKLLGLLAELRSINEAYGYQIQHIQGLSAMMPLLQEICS
In short: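 Read-out: ONE-Glo luciferase luminescence after 30 min at room temperature. HepG2-CYP2B6-hCAR double-stable cells, compounds in 15-point titration plus 50 nM CITCO final, 24 h at 37 C/5% CO2.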

[5] = biological target: Nuclear receptor subfamily 1 group I member 3 (Homo sapiens) (UniProt Q14994); test: qHTS assay to identify small molecule agonists of the constitutive androstane receptor (CAR) signaling pathway (AID 1224839);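 also: HepG2 cells stably carrying human CAR and a CYP2B6 luciferase reporter; nearly all actives have a fitted effect of over 15% in size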
In short: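 Readout: firefly luciferase luminescence via ONE-Glo. System: HepG2 double-stable for hCAR and CYP2B6-2.2kb. Conditions: 15-point compound titration, PK11195 at 0.75 uM final, 24 h incubation.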

[6] = qHTS assay to identify small molecule antagonists of the estrogen related receptor signaling pathway with the pleiotropic PPARgamma coactivator (PGC) from Tox21 10K library - cell viability counter screen (AID 1224840; active = well fitted cell-killing curve with a large enough effect in the repeat runs, not every such curve was filed as active; also: nearly all actives have a fitted effect of over 40% in size; also: potency is read from the fitted curve at half-maximal effect)
In short: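 Fluorescence read-out of CellTiter-Fluor viability reagent, added after cells had been exposed to compound in DMSO for 17.5 h at 37 C; 30 min development at 37 C/5% CO2. Cells: PGC/ERR line, 2,000/well.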

[7] = qHTS assay to identify small molecule antagonists of the estrogen related receptor signaling pathway with the pleiotropic PPARgamma coactivator (PGC) from Tox21 10K library (AID 1224841; call rule not given here; also: actives are mostly falling curves and most rising ones were filed inactive; nearly all actives have a fitted effect of over 50% in size; also: potency is read from the fitted curve at half-maximal effect)
In short: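 Luminescence read-out (One-Glo luciferase reagent, 30 min at room temperature) from PGC/ERR cells exposed to DMSO-dissolved test compounds for 18 h at 37 C; cells, 2,000 per well, had been preincubated 6 h before compound transfer.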

[8] = qHTS assay to identify small molecule agonists of the estrogen related receptor signaling pathway with the pleiotropic PPARgamma coactivator (PGC) from Tox21 10K library (AID 1224842); also: nearly all actives have a fitted effect of over 15% in size
In short: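 PGC/ERR reporter cell line, 2,000 cells per well, incubated 6 h at 37 C before 23 nL compound in DMSO was added. After 18 h at 37 C, One-Glo luminescence read following 30 min at room temperature.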

[9] = biological target: Thyrotropin receptor (Homo sapiens) (UniProt P16473); test: qHTS assay to identify small molecule agonists of the thyroid stimulating hormone receptor (TSHR) signaling pathway (AID 1224843; calls by dose curve; also: nearly all actives have a fitted effect of over 45% in size)
Thyrotropin receptor (Homo sapiens), sequence (P16473 whole entry, looked up): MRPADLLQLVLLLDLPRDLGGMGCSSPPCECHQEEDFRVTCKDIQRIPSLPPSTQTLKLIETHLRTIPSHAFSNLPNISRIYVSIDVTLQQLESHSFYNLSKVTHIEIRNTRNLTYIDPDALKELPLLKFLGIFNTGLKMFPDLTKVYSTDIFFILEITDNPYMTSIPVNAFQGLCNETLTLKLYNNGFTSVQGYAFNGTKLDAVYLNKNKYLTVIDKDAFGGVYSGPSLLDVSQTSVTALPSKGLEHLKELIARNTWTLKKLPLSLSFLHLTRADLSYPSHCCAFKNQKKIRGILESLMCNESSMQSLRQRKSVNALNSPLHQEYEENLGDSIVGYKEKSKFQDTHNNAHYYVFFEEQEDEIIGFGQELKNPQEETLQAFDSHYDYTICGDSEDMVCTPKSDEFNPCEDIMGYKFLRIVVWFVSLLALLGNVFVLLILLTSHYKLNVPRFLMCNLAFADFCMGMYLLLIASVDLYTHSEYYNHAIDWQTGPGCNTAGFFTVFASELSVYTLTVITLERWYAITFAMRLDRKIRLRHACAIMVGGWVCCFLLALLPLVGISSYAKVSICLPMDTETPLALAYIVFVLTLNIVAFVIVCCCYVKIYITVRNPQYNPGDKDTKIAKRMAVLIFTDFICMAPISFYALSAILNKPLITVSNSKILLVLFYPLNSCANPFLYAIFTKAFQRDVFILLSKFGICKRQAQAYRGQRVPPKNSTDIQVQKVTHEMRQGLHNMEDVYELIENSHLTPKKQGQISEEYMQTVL
In short: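 Agonist-mode screen: TSHR HEK293 cells received test chemicals for half an hour at room temperature, then HTRF cAMP detection reagents for one hour prior to fluorescence measurement. Each chemical ran as a 15-concentration series, triplicated.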

[10] = qHTS assay to identify small molecule agonists of the hypoxia (HIF-1) signaling pathway - cell viability counter screen (AID 1224844; calls by dose curve; also: nearly all actives have a fitted effect of over 50% in size; also: potency is read from the fitted curve at half-maximal effect)
In short: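 CellTiter-Glo luminescence read-out, 30 min RT, taken in the same wells as the beta-lactamase HRE reporter assay; HRE-bla ME-180 cells, 0.5% dialyzed FBS, 17 hr compound treatment at 37C, 5% CO2.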

[11] = qHTS assay to identify small molecule agonists of H2AX (AID 1224845; active = well fitted activation curve with a large enough effect in the signal ratio in the repeat runs, not every such curve was filed as active; the % refers to the signal ratio; also: potency is read from the fitted curve at half-maximal effect)
In short: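 Wild-type CHO-K1 cells, plated overnight, exposed 3hr at 37C to 15 concentrations (0.76% DMSO final). Lysed, then HTRF anti-pH2AX (S139) cryptate and anti-H2AX-d2 antibodies, 24 hr room temperature; 665/620 nm emission read.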

[12] = qHTS assay to identify small molecule agonists of H2AX - cell viability counter screen (AID 1224847; calls by dose curve; also: top concentration of the series differs between compounds; nearly all actives have a fitted effect of over 30% in size)
In short: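 For this counter screen, overnight-attached CHO-K1 cells received test compounds (15 concentrations, 0.76% DMSO final); 3 hr later at 37C, CellTiter-Glo reagent was added and luminescence recorded after 30 min at room temperature.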

[13] = qHTS assay to identify small molecule antagonists of the estrogen related receptor (ERR) signaling pathway from Tox21 library (AID 1224848); also: nearly all actives have a fitted effect of over 50% in size; also: potency is read from the fitted curve at half-maximal effect
In short: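 Quantitative high-throughput format: ERR reporter cells (2,000/well) pre-incubated 6 h, treated 18 h at 37 C with compounds in DMSO alongside positive and negative controls, then read by ONE-Glo luminescence.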

[14] = qHTS assay to identify small molecule agonists of the estrogen related receptor (ERR) signaling pathway from Tox21 library (AID 1224849; calls by dose curve; also: nearly all actives have a fitted effect of over 15% in size); settings: ERR reporter cell line, ONE-Glo luciferase, 18 h
In short: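 Luminescence readout (ONE-Glo, 30 min RT) after 18 h compound exposure at 37 C of NTP-supplied ERR reporter cells; cells were plated 6 h before compound addition by pin tool.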

[15] = A CellTox Green Cytotoxicity Assay to monitor cytotoxicity in HEK293 cells - 0 hour (AID 1224869); also: nearly all actives have a fitted effect of over 50% in size
In short: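 Read-out: fluorescence of a cell-impermeant cyanine dye staining DNA of dead cells, proportional to cytotoxicity. HEK293, 600 cells/well with reagent, compound (23 nL DMSO) added after 5 h; reads at 0, 8, 16, 24, 32, 40 h.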

[16] = qHTS RealTime-Glo MT Cell Viability Assay in HepG2 cells - 40 hour (AID 1224870); also: nearly all actives have a fitted effect of over 50% in size
In short: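 HepG2 cells (600/well) mixed with RealTime-Glo MT reagent, settled 5 h at 37 C/5% CO2 before compound addition. Nonlytic NanoLuc luminescence from viable-cell prosubstrate reduction read repeatedly during 40 h treatment at 37 C.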

[17] = qHTS RealTime-Glo MT Cell Viability Assay in HepG2 cells - 24 hour (AID 1224867); also: nearly all actives have a fitted effect of over 50% in size; also: potency is read from the fitted curve at half-maximal effect
In short: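 Compound treatment began 5 h after plating HepG2 cells (600/well) with NanoLuc luciferase and prosubstrate. Plates stayed at 37 C for 40 h; luminescence was captured at six time points, 0 h through 40 h.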

[18] = qHTS assay to identify small molecule agonists of the hypoxia (HIF-1) signaling pathway (AID 1224846; active = well fitted activation curve with a large enough effect in the signal ratio in the repeat runs, not every such curve was filed as active; the % refers to the signal ratio)
In short: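 Beta-lactamase FRET read-out (CCF4-AM substrate) from ME-180 cells carrying an HRE-driven bla reporter, after 17 hrs compound exposure at 37C/5% CO2. Cells were seeded at 2,000 per well in 0.5% dialyzed FBS medium and preincubated 5 hrs.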

[19] = qHTS RealTime-Glo MT Cell Viability Assay in HEK293 cells - 32 hour (AID 1224868); also: nearly all actives have a fitted effect of over 50% in size; also: potency is read from the fitted curve at half-maximal effect; as to activity change, negative = cytotoxic: top concentration of the series differs between compounds
In short: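 Quantitative high-throughput screen of the Tox21 10K library in HEK293: cells and RealTime-Glo reagents plated together, compound added at 5 h, luminescence monitored through 40 h at 37 C.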

[20] = qHTS assay to identify small molecule agonists of the constitutive androstane receptor (CAR) signaling pathway - cell viability counter screen (AID 1224836); also: nearly all actives have a fitted effect of over 45% in size; also: potency is read from the fitted curve at half-maximal effect
In short: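 Double-stable HepG2 hepatoma cells (hCAR plus CYP2B6-2.2kb) are treated for 23 h at 37 C with test compounds in 15-point concentration series. PK11195 at 0.75 uM final is co-added. Cell viability is quantified by CellTiter-Fluor.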

CC(C)(c1ccccc1)c1ccc(Nc2ccc(C(C)(C)c3ccccc3)cc2)cc1
Potency [1]: inactive
Potency [2]: inactive
Potency [3]: inactive
Potency [4]: inactive
Potency [5]: inactive
Potency [6]: inactive
Potency [7]: inactive
Potency [8]: inactive
Potency [9]: inactive
Potency [10]: inactive
Potency [11]: inactive
Potency [12]: inactive
Potency [13]: 15.3 µM (active) and inactive
activity change, positive = activation ([14]; at 92.4 µM (top of the series)): -43.2% (inactive) and -18.6% (inactive)
Potency [15]: inactive
Potency [16]: inactive

O=C(Nc1ccccc1SSc1ccccc1NC(=O)c1ccccc1)c1ccccc1
Potency [1]: 43.5 µM (active) and 48.6 µM (active)
Potency [2]: 5.05 µM (active) and 2.52 µM (active)
Potency [3]: 19.4 µM (active) and 24.3 µM (active)
Potency [4]: 21.8 µM (active) and 30.6 µM (active)
Potency [5]: inactive
Potency [6]: 30.8 µM (active) and 48.6 µM (active)
Potency [7]: 27.4 µM (active) and 27.3 µM (active)
Potency [8]: inactive
Potency [9]: inactive
Potency [10]: 15.6 µM (active) and 21.9 µM (active)
Potency [11]: 18 µM (active)
Potency [13]: 24.5 µM (active) and 43.3 µM (active)
activity change, positive = activation ([14]; at 92.4 µM (top of the series)): -71.7% (inactive) and -62.7% (inactive)
Potency [17]: inactive and 49 µM (active)
Potency [15]: inactive
Potency [16]: inactive

CO[Si](OC)(OC)c1ccccc1
Potency [1]: inactive
Potency [2]: inactive
Potency [3]: inactive
Potency [4]: inactive
Potency [5]: inactive
Potency [6]: inactive
Potency [7]: inactive
Potency [8]: inactive
Potency [9]: inactive
Potency [10]: inactive
Potency [11]: inactive
Potency [18]: inactive
Potency [12]: inactive
Potency [13]: inactive
activity change, positive = activation ([14]; at 92.4 µM (top of the series)): 18% (inactive)
Potency [17]: inactive
Potency [19]: inactive
Potency [15]: inactive
Potency [16]: inactive

O=c1n(CC2CO2)c(=O)n(CC2CO2)c(=O)n1CC1CO1 (stereo not drawn)
Potency [1]: 60.8 µM (active)
Potency [2]: inactive
Potency [20]: 54.2 µM (active) and 61.1 µM (active)
Potency [3]: 60.8 µM (active) and 54.5 µM (active)
Potency [4]: 76.5 µM (active) and 61.1 µM (active)
Potency [5]: inactive
Potency [9]: inactive
Potency [10]: inactive
Potency [11]: 112 µM (active)
Potency [18]: inactive
Potency [17]: inactive
Potency [15]: inactive
Potency [16]: inactive

CCCCCCCCCCCCCCCCCl
viability change, negative = cytotoxic [1]: 1.81% [at 19 µM] (inactive)
activity change, negative = inhibition [2]: 0.302% [at 23.6 µM] (inactive)
activity change, negative = cytotoxicity [3]: -1.23% [at 19 µM] (inactive)
activity, negative = inhibition [4]: -1.8% [at 19 µM] (inactive)
activation [5]: -1.81% [at 19 µM] (inactive)
viability change, negative = cytotoxic [6]: 6.02% [at 19 µM] (inactive)
activity, negative = inhibition [7]: 65% [at 19 µM] (inactive)
activation [8]: 5.12% [at 19 µM] (inactive)
activation [9]: 0.927% [at 19 µM] (inactive)
activity change, negative = cytotoxicity [10]: 8.74% [at 15.8 µM] (inactive)
activation (H2AX phosphorylation) [11]: 1.73% [at 31.6 µM] (inactive)
activation [18]: 0.196% [at 15.8 µM] (inactive)
activity, negative = inhibition [13]: 15.7% [at 19 µM] (inactive)
activity change, positive = activation ([14]; at 19 µM (top of the series)): 7.84% (inactive)
activity change, negative = cytotoxic [19]: -2.48% [at 15.8 µM] (inactive)
cytotoxicity [15]: 1.64% [at 15.8 µM] (inactive)
activity change, negative = cytotoxic [16]: 12.5% [at 15.8 µM] (inactive)

COC(=O)[C@H]1[C@H]2C[C@@H]3c4[nH]c5cc(OC)ccc5c4CCN3C[C@H]2C[C@@H](OC(=O)c2cc(OC)c(OC)c(OC)c2)[C@@H]1OC
Potency [1]: 22.3 µM (active)
Potency [2]: inactive
Potency [20]: inactive
Potency [3]: inactive
Potency [6]: inactive
Potency [7]: 43.2 µM (active) and 15.8 µM (active)
Potency [8]: inactive
Potency [9]: inactive
Potency [10]: 24.5 µM (active) and 31.8 µM (active) and inactive
Potency [11]: inactive
Potency [12]: inactive
Potency [13]: 24.3 µM (active) and 19.9 µM (active) and 26.6 µM (active)
activity change, positive = activation ([14]; at 42.5 µM (top of the series)): -35.9% (inactive)
activity change, positive = activation ([14]; at 92.4 µM (top of the series)): -60.3% (inactive) and -57.9% (inactive)
Potency [19]: 5.48 µM (active) and 6.34 µM (active) and 9.52 µM (active)
Potency [15]: inactive
Potency [16]: inactive
